In PubChem BioAssay AID485346 (Sanford-Burnham Center for Chemical Genomics, 2010):
About 10,000 (3%) of roughly 330,000 compounds were called active. Shown is part of a subset that was picked to be rich in actives. Values without a mark were called inactive.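 The calls were made as follows: active = inhibition of at least 50% at 8 µM in the primary screen; inactive = the rest.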

What follows are compounds tested against Protein Mdm4 (Homo sapiens) + E3 ubiquitin-protein ligase Mdm2 (Homo sapiens) (UniProt O15151+Q00987) (assay: inhibitors of human Mdm2-MdmX association, primary screen, cell-based, luminescence, split luciferase, SaOS-2, uHTS (AID 485346)). Details: SaOS-2 split-luciferase Mdm2/MdmX complementation, at 8 µM, stronger effect = higher value.
Sequence of Protein Mdm4 (Homo sapiens) + E3 ubiquitin-protein ligase Mdm2 (Homo sapiens) (O15151 whole entry, looked up): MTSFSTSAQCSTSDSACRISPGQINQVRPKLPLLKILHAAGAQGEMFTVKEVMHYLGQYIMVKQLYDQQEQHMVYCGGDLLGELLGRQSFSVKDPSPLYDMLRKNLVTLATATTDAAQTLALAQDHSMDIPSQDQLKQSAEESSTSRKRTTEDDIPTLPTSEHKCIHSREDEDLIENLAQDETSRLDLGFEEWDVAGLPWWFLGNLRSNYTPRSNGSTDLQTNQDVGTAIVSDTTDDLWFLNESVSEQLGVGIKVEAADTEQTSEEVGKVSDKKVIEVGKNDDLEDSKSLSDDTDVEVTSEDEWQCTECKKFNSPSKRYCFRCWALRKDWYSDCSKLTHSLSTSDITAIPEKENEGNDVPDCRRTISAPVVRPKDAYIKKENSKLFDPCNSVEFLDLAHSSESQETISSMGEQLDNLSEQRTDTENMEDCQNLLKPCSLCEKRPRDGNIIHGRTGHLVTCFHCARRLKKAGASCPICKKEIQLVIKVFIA
Sequence of Protein Mdm4 (Homo sapiens) + E3 ubiquitin-protein ligase Mdm2 (Homo sapiens) (Q00987 whole entry, looked up): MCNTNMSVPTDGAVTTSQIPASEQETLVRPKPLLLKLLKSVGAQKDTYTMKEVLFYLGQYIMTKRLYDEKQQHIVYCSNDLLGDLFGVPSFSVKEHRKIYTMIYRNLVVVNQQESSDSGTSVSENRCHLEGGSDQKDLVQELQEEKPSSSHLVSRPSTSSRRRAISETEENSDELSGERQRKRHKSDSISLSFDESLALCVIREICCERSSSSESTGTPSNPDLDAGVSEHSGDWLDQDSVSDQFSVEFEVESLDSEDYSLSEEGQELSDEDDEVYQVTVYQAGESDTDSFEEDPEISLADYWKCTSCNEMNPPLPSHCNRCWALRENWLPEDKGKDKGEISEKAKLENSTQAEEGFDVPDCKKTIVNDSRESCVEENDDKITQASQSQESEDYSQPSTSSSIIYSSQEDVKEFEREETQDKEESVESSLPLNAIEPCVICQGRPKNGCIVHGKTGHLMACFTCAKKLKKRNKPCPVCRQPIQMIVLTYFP

SMILES | inhibition
Cc1ccc(CSc2nc3[nH]ncc3c(=O)[nH]2)cc1 | -38.4%
O=C(NNC(=O)c1cc(-c2ccccc2Cl)nc2ccccc12)c1csc(N2CCOCC2)n1 | -34.1%
Cc1c(C(=O)NCC(c2ccco2)N2CCCC2)oc2ccc(Cl)cc12 (stereo not drawn) | 21%
COCCCNC(=S)NCCNc1nc2cc(C)c(C)cc2cc1C#N | -28.9%
CCc1nc(C)cn1S(=O)(=O)c1cc([N+](=O)[O-])ccc1Cl | 66.2% (active)
COc1cc(/C=C/C(=O)OCC(=O)c2ccccc2)cc(OC)c1OC | 20.5%
CCc1ccc(NC(=O)C(C)OC(=O)/C=C/c2cccc([N+](=O)[O-])c2)cc1 (stereo not drawn) | -11%
COc1ccc(-c2c(C)cc3oc(=O)cc(-c4ccccc4)c3c2C)cc1F | 2.64%
Cc1ccnc(SCC(=O)Nc2cccc(S(=O)(=O)N3CCOCC3)c2)n1 | 15.8%
O=C(CN1C(=O)c2ccccc2S1(=O)=O)NC1CCCCC1 | 12.3%
O=[N+]([O-])/C=C/c1ccc2c(ccn2Cc2ccccc2)c1 | 95.5% (active)
Cc1ccc(S(=O)(=O)N2CCCCC2)cc1C(=O)N1CCN(CCO)CC1 | 18.6%
OC(COc1ccc(F)cc1Cl)CN1CCc2ccccc2C1 (stereo not drawn) | -9.27%
CC(=O)c1ccccc1NC(=O)CC1(CC(=O)O)CCCCC1 | 10.9%
COc1cccc(-c2cc3nc4c(c(N5CCC6(CC5)OCCO6)n3n2)CCCC4)c1 | 22.2%
CCCc1ccc(OCCNC(=O)c2ccco2)cc1 | -4.69%
CC1CC(C)CN(C(=O)CSc2ccsc2[N+](=O)[O-])C1 (stereo not drawn) | -7.54%
O=C(NCc1ccccc1)C1C(=O)N(Cc2ccccc2)C(=O)C1C1(O)CCCC1 (stereo not drawn) | 13%
COc1ccc(Cn2c(=S)[nH]c3cc(C(=O)N4CCCCC4)ccc3c2=O)cc1 | 14.8%
O=C(OCC(=O)N1CCCCCC1)c1ccc(Cl)nc1 | 0.359%
CCOC(=O)C1CSC(CC(=O)Nc2ccc(OCC)cc2)C(=O)N1 (stereo not drawn) | 9.79%
CC(Nc1nc(N2CCCC2)nc2ccccc12)c1ccccc1 (stereo not drawn) | 70.8% (active)
N=c1c2c(-c3ccccc3)c(-c3ccccc3)n(Cc3ccccc3)c2ncn1CCCO | 57.2% (active)
CCCNC(=O)OC[C@H]1O[C@H](CCO/N=C/[C@@H](NS(=O)(=O)c2ccc(C)cc2)[C@H](C)/C=C/CC(=O)OC)C=C[C@@H]1Oc1ccc(OC)cc1 | 20.8%
Cc1cccc(OCC(O)Cn2c(N3CCCCC3)nc3c2c(=O)[nH]c(=O)n3C)c1 (stereo not drawn) | -19.9%
COc1ccc(C2=NN(c3nc4ccccc4s3)C(=O)C2)cc1 | 1.88%
CC(Sc1nnc(CNC(=O)c2ccccc2F)n1C)C(=O)Nc1nccs1 (stereo not drawn) | -5.88%

SMILES | inhibition
COc1cccc2sc3cc(NCC[C@@H]4CCCN4C)ccc3c(=O)c12 | -8.67%
C=C(C)COc1ccc(-c2ncncc2-c2ccc(OC)cc2)c(O)c1 | 29.3%
Clc1ccc2c(c1)C1=C(C(c3ccncc3)O2)C(c2ccc(Br)cc2)n2ncnc2N1 (stereo not drawn) | 70.4% (active)
CCC1CCCCN1CCCNC(=O)c1cc2c(Cl)nc3ccccc3c2s1 (stereo not drawn) | 58.7% (active)
CCOc1ccccc1NC(=O)Cn1nnc(C(=O)NCc2cccs2)c1N | 61.5% (active)
O=C(c1nnc(-c2ccc(Cl)cc2)o1)C1CCCC1 | -34.3%
Oc1ccccc1N1CCN(c2ncnc3sc(-c4ccccc4)cc23)CC1 | 81.3% (active)
N#Cc1c(N)nc2c3c(sc(=N)c2c1N)NC(=O)CC3c1ccccc1Cl (stereo not drawn) | 68.7% (active)
Cc1ccc(C(=O)NCCc2nnc(SCC(=O)Nc3cccc(C(=O)O)c3)n2C)cc1 | -17.8%
O=[N+]([O-])c1ccc(F)cc1Oc1nc(-c2cccnc2)nc2ccccc12 | 27.2%
Nc1cc(N2CCCCCC2)c2nonc2c1[N+](=O)[O-] | 25.5%
CC(Oc1ccccc1)C(=O)NN1Cc2ccccc2C1=N (stereo not drawn) | 16.1%
N/C(=N\OC(=O)Cc1ccccc1[N+](=O)[O-])c1ccc(Br)cc1 | -0.461%
COc1cc(Cl)c(C)cc1NC(=O)[C@@H]1CCCN1C(=O)c1cccs1 | 6.14%
Cc1ccc(CC(=O)N(C)CC(=O)N(CC(C)C)c2c(N)n(CC(C)C)c(=O)[nH]c2=O)cc1C | -20.2%
COc1ccc(NS(=O)(=O)c2ccc(NC(=S)NC(=O)/C=C/c3ccc(C)cc3)cc2)nn1 | -0.635%
COc1ccc2c(c1OC)C(=O)OC2Nc1nc(-c2ccccc2)cs1 (stereo not drawn) | 98.5% (active)
COc1cc(OC)c2c(-c3cccc(-c4cccc(N)c4)c3)cc(=O)oc2c1 | 75% (active)
CCN1C(=O)[C@H]2[C@@H](c3ccc(-c4ccc(F)cc4)cc3)N[C@@](Cc3ccccc3)(C(=O)OC)[C@H]2C1=O | 48%
COc1ccccc1NC(=O)CCC(=O)N1CC(C)Oc2ccc(C)cc21 (stereo not drawn) | 13.9%
O=C(O)CS/C(=C\c1ccc(F)cc1)c1nc2ccccc2s1 | 21.7%
CN(C)c1nc(Nc2ccc(Cl)c(Cl)c2)nc(N(C)C)n1 | -14.8%
NC(=O)C1CCN(C(=O)c2ccc(-c3ccccc3)cc2)CC1 | 13.3%
C=C1CCN([C@H](C(=O)NCc2cc(OC)c(OC)c(OC)c2)C(C)C)S(=O)(=O)c2ccccc21 | -24.7%
CC1CC(C)CN(S(=O)(=O)c2cccc(C(=O)N3C(=O)c4cccc(N)c4C3=O)c2)C1 (stereo not drawn) | 19.4%
CCOc1ccc(S(=O)(=O)Nc2ccc(OC)nc2)cc1 | -9.26%
